Screening results: PubChem BioAssay, several laboratories
LMP1 NFkB inh: reduces LMP1-driven NF-kappaB luciferase signal. AID 504558. inhibition, % at 12.5 µM. LMP1-induced NF-kappaB luciferase reporter cells, luminescence. 350,000 compounds, 0.69% hits; in the data active = inhibition above about 41%
Peg3 prom inh: Peg3 promoter activity inhibition; 360,000 compounds, 1.7% hits; AID 588405; inhibition, % at 20 µM; HeLa PEG-Prom luciferase reporter, luminescence, overnight;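 active = inhibition of at least 50% at 20 µM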
HIF-2a block: blocks HIF-2a reporter activity; 786-0 RCC cells HIF-2a reporter, luciferase luminescence, overnight; 360,000 compounds, 0.72% hits; inhibition, % at 18.8 µM;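 active = inhibition of the luminescence signal of 40% or more relative to plate controls, in a single-dose primary screen at 18.75 µM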
TWEAK-Fn14 inh: TWEAK-Fn14 signaling inhibition. TWEAK-stimulated Fn14 reporter cells, luciferase luminescence, 8 h. inhibition, % at 10 µM. 360,000 compounds, 2% hits; in the data active = inhibition above about 50%
TROY NFkB inh: TROY signaling inhibition; 360,000 compounds, 0.98% hits; inhibition, % at 10 µM; Q293 LMP1-TROYcd NF-kB luciferase reporter, 4 h; AID 1347056;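 active = compounds whose plate-normalised and pattern-corrected inhibition of the luciferase reporter signal at the single screening dose is 50% or more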
MITF TRPM1 inh: MITF TRPM1 promoter inhibition in SK-MEL-5 cells; SK-MEL-5 TRPM1 promoter luciferase, 24 h; inhibition, % at 12.5 µM; 330,000 compounds, 0.83% hits;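 active = mean inhibition across replicates of 60% or more, whatever share of single replicates reaches that level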
Hits are given with their value; - = inactive; ? = inconclusive; . = no result given. Compounds with a hit are over-represented: about 4% of the library has one in this group of screens.

SMILES	LMP1 NFkB inh	Peg3 prom inh	HIF-2a block	TWEAK-Fn14 inh	TROY NFkB inh	MITF TRPM1 inh
O=C1[C@@H]2Cc3c([nH]c4ccccc34)C(c3ccccc3)N2C(=O)CN1C1CCN(Cc2ccccc2)CC1 (stereo not given in full)	.	-	-	-	-	-
COc1ccc(C(=O)C[C@@H]2OC3CCCCC3N2S(=O)(=O)c2ccc(C)cc2)cc1OC (stereo not given in full)	.	.	-	.	.	.
CCc1nnc(NC(=O)c2ccc(S(=O)(=O)N3CCCc4ccccc43)cc2)o1	-	-	-	-	-	-
CSc1ccccc1NC(=O)CN1CCCCC1C (stereo not given)	55	-	-	-	-	-
CCOC(=O)c1cc(-c2csc(-c3ccc(C(F)(F)F)cc3)n2)on1	-	-	-	-	-	-
COc1ccc(-c2c[n+]3c4n2CCCCC4=C(c2ccccc2)C3)cc1	-	-	-	-	-	78
Cc1cccc(-c2cc(C(=O)Nc3ccc4c(c3)OCCO4)c3ccccc3n2)c1	-	-	-	55.1	-	-
CCCNC(=O)C1(C)CCCN(Cc2ccccc2-c2ccccc2)C1 (stereo not given)	.	-	-	-	-	.
COc1ccc(/C=C/c2ccc3cccc(O)c3n2)c(OC)c1OC	-	86	-	81	-	-
Cc1ccc(C(=O)N/N=C(/CC(=O)c2cccs2)C(F)(F)F)cc1	-	-	-	-	53	-
O=C(CSc1nc(C(F)(F)F)cc(=O)[nH]1)Nc1ccc2c(c1)OCCO2	-	-	-	-	-	-
Cn1c2ccccc2c2cc(/C=N/NC(=O)c3ccccc3F)ccc21	-	-	-	-	-	-
COc1ccccc1CNc1nc(NCc2cccs2)nc2ccsc12	.	-	-	-	-	.
Cc1ccc(C(=O)NC(=S)Nc2ccc(Oc3ccc(Cl)cc3)cc2)cc1	-	-	-	-	50.8	-
COc1cc(C(=O)Nc2cccc(C)c2C)ccc1OCC(=O)N1CCOCC1	-	-	-	-	-	.
O=[N+]([O-])c1cc([N+](=O)[O-])c2cccnc2c1Oc1ccccc1O	-	51	-	-	-	-
c1ccc2c(C3=NNC(=NC4CC4)SC3)c[nH]c2c1	-	-	-	78	-	-
COC(=O)Cc1ccc(OC2(C)CCN(Cc3ccccc3)C2)cc1 (stereo not given)	.	-	-	-	-	.
COC(=O)c1c(C)n(-c2ccc(OC)cc2)c2ccc(O)cc12	-	-	-	52	-	.
Cc1cc(C2=NNC(=NC3CC3)SC2)c(C)n1-c1ccccc1	74	103	91	96	-	100
CCCCc1ccc(NC(=O)COC(=O)c2ccc3ncsc3c2)cc1	-	-	-	-	-	.
O=C(Nc1ccc(CN2CCOCC2)cc1)c1cc2ccccn2n1	?	-	-	87	69	.
Cc1ccc(CSc2ncn(-c3ccccc3)n2)cc1	-	-	-	-	-	-
O=C(O)c1ccc(S(=O)(=O)NN=Cc2c[nH]c3ccccc23)cc1	-	-	-	-	-	.
CC(COc1ccc(C(C)C)cc1)NC(=O)c1ccc(Br)o1 (stereo not given)	-	-	-	-	-	-
SMILES	LMP1 NFkB inh	Peg3 prom inh	HIF-2a block	TWEAK-Fn14 inh	TROY NFkB inh	MITF TRPM1 inh
CCOc1c(Cl)cc(/C=N/NC(N)=S)cc1OC	-	-	-	52	-	-
CC(=O)NC(=S)Nc1sc2c(c1C#N)CCCCC2	-	-	-	67.3	58.6	-
O=C(Nc1ccc(O)cc1)c1cc2ccccc2c(=O)s1	-	-	-	-	-	-
CCc1ccc(/C=C2\SC(=S)N(CCCC(=O)Nc3ccccc3C(=O)O)C2=O)cc1	-	-	81	-	75	-
COc1cccc(-c2sc3cc(OC)c(OC)cc3c2-c2ccc(OCCN3CCCCC3)cc2)c1	-	97	-	-	-	-
Cc1sc2nc(CSC(C)C(=O)Nc3cc(S(C)(=O)=O)ccc3Cl)[nH]c(=O)c2c1C (stereo not given)	-	-	-	-	-	-
COC(=O)c1ccc2nc(NC(=O)CCS(=O)(=O)c3ccccc3)sc2c1	-	-	-	-	-	-
O=C(CCc1nnc(-c2ccc(-c3ccccc3)cc2)o1)NCCc1ccccn1	-	-	40	-	-	-
O=S(=O)(c1ccccc1F)N1CCN(c2nc(-c3cccnc3)nc3ccccc23)CC1	-	-	-	-	-	-
CCOC(=O)C(=Cc1ccc(Br)cc1)C(=O)OCC	-	-	-	59.5	-	-
COc1cccc(-c2sc3ccc(OC)cc3c2-c2ccc(OCCN3CCCC3)cc2)c1	-	97	-	-	-	-
CCOC(=O)c1cc(-c2ccccc2)n(CC(=O)Nc2cccc(OC)c2)c1C	53	-	-	-	-	-
CCCCC[C@H](C)N1C[C@H](COCc2ccccc2)Oc2cc(N3CCC[C@H]3COC)ccc2S1(=O)=O	.	.	-	-	-	.
O=c1cc(Cl)nc2ccccn12	71	-	-	-	-	-
COc1ccc(NC(=O)C2Cc3c(-c4cccc(F)c4)ccnc3O2)cn1 (stereo not given)	.	-	-	-	-	.
O=C1NC(=S)N/C1=C/C=C/c1ccccc1	-	-	-	-	-	-
O=C(CCN1C(=O)/C(=C/c2ccccc2)SC1=S)Nc1cccnc1	-	-	-	-	-	-
CCc1ccccc1-n1c(SCC(=O)Nc2ccc3c(c2)OCCO3)nc2[nH]ncc2c1=O	-	-	-	88	80	-
CCc1cc(=O)oc2cc(C)cc(OC(C)C(=O)NCCCN3CCCC3=O)c12 (stereo not given)	-	-	-	-	-	-
O=[N+]([O-])c1ccc(NC(=S)NCc2ccc(F)cc2)cc1	-	-	-	-	56	-
O=C(Nc1cccc(C(F)(F)F)c1)Nc1nnc([C@@H]2C[C@H](O)[C@@H](CO)O2)s1	.	-	-	55	-	.
COc1ccc(-c2ccc(CN3C(C(C)C)C(=O)N(Cc4cn(CCC5OCCO5)nn4)CCS3(=O)=O)cc2)cc1 (stereo not given)	-	-	-	-	-	.
O=C(NN=C1CCCC1)c1n[nH]c2c1CCC2	-	-	-	-	-	-
O=C(Nc1ccc(F)cc1)Nc1nnc(COc2ccccc2F)s1	-	-	-	-	57	-
C=CCN1C(=O)N(/C=C/C)c2cccc3cccc1c23	-	-	-	-	56.0	-
CN(CCC#N)c1ccc(/C=C(\C#N)c2ccccn2)cc1	-	-	-	52	-	-
COc1ccc(/C=C2/SC(=S)N(CCCC(=O)Nc3cccc(O)c3)C2=O)cc1	-	-	56	-	-	-
O=C(CSc1nnc(COc2ccc(Cl)cc2)o1)N1CCCCC1	-	-	-	-	-	.
Cc1ccc(S(=O)(=O)N2CCOC23CCN(C(=O)c2ccccc2Br)CC3)cc1	-	-	-	-	-	-
Cc1[nH]n(-c2ccc([N+](=O)[O-])cc2)c(=O)c1C=NCCc1c(C)[nH]c2ccccc12	-	-	-	-	-	-
